Sampled rows, rich in hits. Any-hit rate of the full collection: about 3.1%.
OvCa metastasis: ovarian cancer metastasis inhibition, 3D TME model; SKOV3ip1-GFP adhesion/invasion on 3D omental model, fluorescence; Potency, µM (top dose mostly 45.8 µM), hits mostly inhibitors; 46,000 tested, 0.1% active; further: nearly all actives have a fitted effect of over 65% in size
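Adhesion/invasion was scored as fixed GFP-labeled SKOV3ip1 cell counts (488/509 nm), normalized to DMSO and tomatine controls. Cancer cells in serum-free medium, with four compound doses (0.36-46 umol/L), sat 2 hr at RT then 16 hr at 37 C on a 48 hr fibroblast/mesothelial/ECM culture.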
S16 F2sN tox: cytotoxicity in S16 Pmp22-F2sN Schwann cells. S16 Pmp22-F2sN Schwann cells viability, CellTiter-Glo, 24 h. Potency, µM (top dose mostly 57.5 µM), actives largely listed as cytotoxic. 43,000 tested, 0.48% active; further: nearly all actives have a fitted effect of over 65% in size
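Luminescence from CellTiter-Glo, read by CCD camera after a 15 min room-temperature incubation, served as the viability signal. Reporter Schwann cells (S16 Pmp22-F2sN) had been treated with pin-transferred compounds for 24 h at 37C.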
PMP22 txn: PMP22 gene transcription modulation; S16 Pmp22-F2sN Schwann cells (luciferase reporters placed in the Pmp22 gene), FLuc/NLuc coincidence luminescence, 24 h; Potency, µM (highest dose often 57.5 µM), usual class: inhibitors; 43,000 tested, 2% active; AID 1508649; active means clear falling dose curves in both reporters; inconclusive means both reporters move, but less clearly or upward; inactive means either reporter flat; the % is the NLuc reporter signal
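Rat S16 Pmp22-F2sN cells, 500-1,000/well in phenol red-free DMEM + 10% FBS, compound-treated 24 h (37C, 5% CO2). Luminescence: FLuc read, Stop&Glo added, NLuc read.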
mTORC1 inh: mTORC1 pathway inhibition measured by phospho-rpS6; 44,000 tested, 0.78% active; Potency, µM (doses to about 38.3 µM), most hits filed as inhibitors; Tsc2-/- p53-/- MEF, phospho-rpS6 immunofluorescence/PI, 24 h; further: nearly all actives have a fitted effect of over 50% in size
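Readout is phospho-S6 Alexa 488 signal normalized to PI per well, reported as % active cells with thresholds set from rapamycin (7.5 nM) and DMSO controls. Cells: Tsc2-/-, p53-/- MEFs, 24 hrs compound at 37 C; PI cell number serves as viability.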
p53null 32C kill: selectivity test: cytotoxicity in p53 null cells, permissive temperature | Potency, µM (series often up to 46.1 µM), most hits filed as cytotoxic | H1299-neo p53 null cells, ATP luminescence, 24 h, 32C | 55,000 tested, 0.62% active; further: nearly all actives have a fitted effect of over 55% in size
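Luminescent ATP readout gave cell viability of p53-null H1299-neo cells after a 24 h compound exposure at the permissive 32C. Titrations ran up to 46 uM, and AC50s were fitted with the standard Hill equation.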
p53null 39C kill: kills p53 null cells at the nonpermissive temperature. H1299 p53-null (neo) cells, 39C, ATPlite viability, 24 h. Potency, µM (doses to about 46.1 µM), actives largely listed as cytotoxic. 55,000 tested, 0.97% active. AID 904; further: nearly all actives have a fitted effect of over 50% in size
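Concentration-response (up to 46 uM) was run for 24 h at the nonpermissive 39C on H1299-p53A138V or H1299-neo cells. ATP content was measured with ATPlite luminescence. AC50 values were Hill-modeled after normalizing between DMSO and 100 uM tamoxifen killing.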
Hits are given with their value; – = inactive; ? = inconclusive; · = no result shown. Unless noted, the call rests on the fitted dose curve; in most records, active means well fitted curve in the direction sought with a large enough effect; inconclusive means small, poorly fitted or top-dose-only effect, or another doubt; inactive means no such curve, though single readings can be large; an effect the other way counts as inactive or inconclusive.

SMILES	OvCa metastasis	S16 F2sN tox	PMP22 txn	mTORC1 inh	p53null 32C kill	p53null 39C kill
COc1cc(C)c(Sc2cnc(NC(=O)c3ccc(CNC(C)C(C)(C)C)cc3)s2)cc1C(=O)N1CCN(C(C)=O)CC1 (configuration not stated)	–	·	·	·	·	·
CC(C)(C)c1ccc(S(=O)(=O)N2CCC(c3ccncc3)CC2)cc1	–	?	?	18.5µM	?	?
CCOc1ccccc1NC(=O)CSc1nnc2[nH]c(=O)cc(-c3ccccc3)n12	–	–	–	–	?	–
COc1ccc(S(=O)(=O)Nc2ccc3oc4c(c3c2)CCCC4)cc1	–	–	–	?	–	22µM
CN(C(=O)c1cccc(Nc2ccc(-c3ccc4c(c3)OCCO4)nn2)c1)C1CCCCC1	·	·	·	·	11.2µM	12.6µM
O=C1c2ccccc2C(=O)C1c1ccnc2ccccc12	·	·	·	·	?	15.8µM
Cc1ccc2occ(CC(=O)Nc3ccc(S(N)(=O)=O)cc3)c2c1	–	–	–	–	–	–
O=C(NCCc1csc(-c2ccc(F)cc2)n1)c1cccc(F)c1	–	–	?	–	–	–
Cc1ccc(-c2nc3n(n2)Cc2ccccc2-3)cc1	·	·	·	·	8.91µM	?
CCn1cc(C(=O)NC(C)c2ccccc2)c(=O)c2cc(S(=O)(=O)N3CCc4ccccc4C3)ccc21 (configuration not stated)	–	–	?	–	–	–
Cc1ccc(/C=C/c2onc(C)c2S(=O)(=O)N2CCC(C(=O)Nc3cc(C)ccc3C)CC2)cc1	–	?	–	–	–	–
COc1ccc(-c2nc3ccccc3n2Cc2ccc(Cl)cc2)cc1	–	–	–	–	–	4µM
Cc1ccc(-n2ncc3c(N(CCO)Cc4ccccc4)ncnc32)cc1	–	?	–	–	–	–
Oc1ccc(NCc2ccccc2OCc2ccccc2Cl)cc1	–	20µM	7µM	–	–	–
CCNC(=O)Nc1ccc(Oc2ncnc(N)c2C=NOC)cc1Cl	–	·	·	·	·	·
COC(=O)CN1C(=O)C(C)(C)c2cc(S(=O)(=O)Nc3ccc(Br)cc3F)ccc21	–	–	–	13µM	–	–
CCC1CN(C(=O)NCc2ccc(F)cc2)c2cc(C)ccc2O1 (configuration not stated)	–	–	–	21µM	–	–
CCOc1ccc(S(=O)(=O)NCC(c2ccco2)S(=O)(=O)c2ccc(C)cc2)cc1 (configuration not stated)	–	–	?	–	–	–
CCOc1ccc(C(=O)Nc2ccc(C(=O)OCc3cc(=O)n4c(C)csc4n3)cc2)cc1	–	–	?	–	?	13µM
CCOc1ccc(OCC)c(NC(=O)c2nnn(Cc3cc(Br)ccc3OC)c2N)c1	–	–	–	–	–	–
CC1(C)CC(=O)c2c(C(F)(F)F)nn(-c3ccc(C(N)=O)c(NC4CCC(O)CC4)c3)c2C1 (configuration not stated)	–	·	·	·	·	·
CCc1cncnc1N1CCN(Cc2nc3ccc(C(F)(F)F)cc3[nH]2)CC1	–	·	·	·	·	·
C[C@]1(CO)CN(c2cc(C(=O)Nc3ccc4c(c3)-c3c(c(C(N)=O)nn3-c3ccc(F)cc3)CC4)c(Cl)cn2)C[C@@]1(C)CO	–	·	·	·	·	·
COc1ccc(OC)c(-c2cc(C(=O)Nc3cnn(Cc4ccc(Cl)cc4Cl)c3)no2)c1	?	·	·	?	?	10µM
COc1ccccc1N1CCN(C(CNC(=O)C(=O)NCc2cccnc2)c2cccnc2)CC1 (configuration not stated)	–	–	?	–	?	20µM
SMILES	OvCa metastasis	S16 F2sN tox	PMP22 txn	mTORC1 inh	p53null 32C kill	p53null 39C kill
COc1ccc2c(c1)CCc1c(C(=O)Nc3cnn(Cc4ccc(Cl)cc4Cl)c3)noc1-2	–	–	–	–	–	–
Cc1ccc(NCc2cc3cc4c(cc3n(CC(=O)Nc3ccc(C)cc3)c2=O)OCCO4)cc1	–	?	?	4.6µM	–	–
CC(=O)Nc1ccc(S(=O)(=O)Nc2cccc(-c3ccc(N4CCCCCC4)nn3)c2)cc1	–	·	·	–	?	?
O=C1NC(=O)C(=Cc2ccc3nccnc3c2)S1	–	·	·	·	·	·
CCc1ccc(S(=O)(=O)Nc2cccc(-c3ccc(N4CCC(C)CC4)nn3)c2)s1	–	·	·	–	10µM	12.6µM
COc1ccc(CCNC(=O)C(C)n2nc(C)c3sc4ccccc4c3c2=O)c(OC)c1 (configuration not stated)	–	–	–	2.9µM	–	?
Cc1ccccc1N1CC(c2nc3ccccc3n2CCC2CCCCC2)CC1=O (configuration not stated)	?	–	?	–	–	–
CCOC(=O)c1[nH]c2ccccc2c1NC(=O)c1cc(Cl)ccc1Cl	–	–	?	–	–	?
CCN(CC)C(=O)c1ccc(S(=O)(=O)N2CCC(c3nc4ccccc4s3)CC2)cc1	·	·	·	·	–	–
CS(=O)(=O)c1ccc(-c2cnc(N)c(C(=O)Nc3ccccc3)n2)cc1	–	·	·	·	·	·
Cc1csc2nc(COC(=O)c3cccc(NC(=O)COc4ccccc4Cl)c3)cc(=O)n12	–	–	–	–	?	6.3µM
Cc1ccc(NC(=O)c2cccc(C(C)(C)C#N)c2)cc1Nc1ccc2ncn(C)c(=O)c2c1	–	·	·	·	·	·
O=S(=O)(NCC(c1ccco1)S(=O)(=O)c1cccs1)c1ccccc1 (configuration not stated)	–	32µM	?	–	–	–
CCCN(C(=O)Cn1nc(Cc2cccnc2)c2ccccc2c1=O)c1ccc(C(C)C)cc1	–	–	?	–	?	?
COc1ccc(S(=O)(=O)N(C(=O)c2ccncc2)c2ccc3oc4c(c3c2)CCCC4)cc1	·	·	·	·	–	·
CCOC(=O)c1cc2c(=O)n3ccccc3nc2n(Cc2ccco2)c1=NC(=O)c1ccc(C(C)(C)C)cc1	–	–	?	–	–	–
NC(=O)C1CCN(C(=O)c2ccc(NC(=O)c3nsc4ccccc34)cc2)CC1	–	?	?	–	2.51µM	2.82µM
COc1cccc([C@@H](C)NCCCc2ccccc2Cl)c1	–	·	·	·	·	·
Cc1ccc(NC(=O)c2c(C)oc3ccc(O)c(CN(C)Cc4ccccc4)c23)c(C)c1	?	–	?	15µM	–	–
CCN(c1ccccc1)S(=O)(=O)c1nnc(NC(=O)c2cccs2)s1	–	–	–	–	1.3µM	1µM
CCOc1ccc(-c2oc3cc(Cl)ccc3c(=O)c2O)cc1OC	–	–	?	?	?	16µM
Cc1oc(-c2ccc(Cl)cc2)nc1CSc1nc2ncccc2[nH]1	–	–	–	–	–	–
